Molecules are shown by their SMILES. The source made the active and inactive calls.

Experiment [1] has as its system Wnt5a (protein binding on small-molecule microarray). Description: small molecules binding Wnt5a protein – biophysical, small-molecule microarray, 635/667 nm fluorescence, primary screen (AID 1142).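 Further: fluorescence read at 667 nm with signal to noise per printed feature.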 To be noted: 635 nm fluorescence, higher = more signal.
Experiment [2] is described as follows: ATP-based viability of Huh7 replicon cells – cell-based, CellTiter-Glo luminescence, basal, 48 h, cytotoxicity control for HCV replication inhibitor project, primary screen (AID 1143).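 Further: Huh7 hepatoma cells carrying a hepatitis C replication reporter with no stimulus; test concentration not given here.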 The settings on record: higher = more signal, called active from +8 up or from −8 down. On the technique in general: In antiviral work, replicon cells carry a viral genome segment that copies itself.

Experiment [3] is described as follows: basal CRE-LacZ reporter activity in PC12 – cell-based, unstimulated, primary screen (AID 1145). To be noted: no forskolin, luminescence, 4.5 h, higher = more signal, called active from +8 up or from −8 down.
Experiment [4] can be described thus: forskolin-driven CRE-LacZ activity in PC12 – cell-based, CRE-LacZ reporter, forskolin-stimulated, primary screen (AID 1146).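 Further: PC12 cells with 6xCRE LacZ reporter stimulated by forskolin 10 µM; beta-galactosidase reporter signal reflecting CREB driven transcription.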 To be noted: luminescence, 4.5 h, higher = more signal, called active from +8 up or from −8 down.
For experiment [5], the target named is Streptavidin (Streptomyces avidinii) (UniProt P22629). Put plainly: compounds binding control protein streptavidin – biophysical, small-molecule microarray, 635/667 nm fluorescence, artefact control for SMM compound annotation, primary screen (AID 1147).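 Further: signal reflects streptavidin binding to arrayed compounds as a control protein.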 The settings on record: higher = more signal.
Streptavidin (Streptomyces avidinii), sequence (P22629 whole entry, looked up): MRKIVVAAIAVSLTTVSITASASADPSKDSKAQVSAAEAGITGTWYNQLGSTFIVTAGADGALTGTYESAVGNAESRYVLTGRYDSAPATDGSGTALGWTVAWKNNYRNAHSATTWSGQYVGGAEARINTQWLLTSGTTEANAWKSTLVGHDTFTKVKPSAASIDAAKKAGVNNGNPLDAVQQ
Experiment [6] is described as follows: probe aInhba binding on compound microarray – biochemical, small-molecule microarray, 635/667 nm fluorescence, primary screen (AID 1148).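 Further: score merges 667nm spot fluorescence with signal-to-noise for antibody binding to printed compounds.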 The settings on record: higher = more signal.
Experiment [7] deals with Torsin-1A (Homo sapiens) (UniProt O14656). Put plainly: TOR1A wild-type binding on microarray – cell lysate, small-molecule microarray, lysate, 635/667 nm, primary screen (AID 1149). The settings on record: COS7 hTOR1A-WT lysate, 635 nm fluorescence, higher = more signal.
Torsin-1A (Homo sapiens), sequence (O14656 whole entry, looked up): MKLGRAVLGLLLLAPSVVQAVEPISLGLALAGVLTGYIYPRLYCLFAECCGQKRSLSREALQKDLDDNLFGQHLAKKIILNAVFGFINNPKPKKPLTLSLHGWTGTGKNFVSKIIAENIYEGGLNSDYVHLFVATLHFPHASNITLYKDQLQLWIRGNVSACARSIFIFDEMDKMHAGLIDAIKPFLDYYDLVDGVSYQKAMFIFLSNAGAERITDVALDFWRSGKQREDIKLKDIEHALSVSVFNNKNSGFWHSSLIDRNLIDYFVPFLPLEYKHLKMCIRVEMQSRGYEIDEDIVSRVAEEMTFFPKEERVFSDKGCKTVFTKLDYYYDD
Experiment [8] shares this target. Put plainly: torsin A mutant lysate binding on microarrays – cell lysate, small-molecule microarray, COS7 lysate, 635/667 nm fluorescence, primary screen (AID 1150).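 Further: score pools 667 nm emission and signal to noise measuring lysate protein binding.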 To be noted: COS7 hTOR1A mutant lysate, 635 nm fluorescence, higher = more signal.
In experiment [9] the test system is Sonic hedgehog protein (Shh). Description: Sonic hedgehog microarray binding compounds – biochemical, small-molecule microarray, 635/667 nm fluorescence, primary screen (AID 1151).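 Further: Shh protein binding to compounds spotted on small-molecule microarray slides; score combines spot fluorescence intensity with signal-to-noise across triplicate slides.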 To be noted: 635 nm fluorescence, higher = more signal.
Experiment [10] is described as follows: optical density shifts of acrAB sulA E. coli – strain DRC41, OD650, 48 h, E. coli filamentation inducer project, primary screen (AID 1152).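 Further: E. coli MC1000 strain DRC41 lacking acrAB efflux pump and sulA.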 The settings on record: higher = more signal, called active from +8 up or from −8 down.
A short description of experiment [11]: probe aLefty1 binding on compound microarray – biochemical, small-molecule microarray, 635/667 nm fluorescence, primary screen (AID 1153).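 Further: score merges spot fluorescence with signal-to-noise ratio from the scanned slide images.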 The settings on record: higher = more signal.
A short description of experiment [12]: plasmodial surface anion channel blockers, osmotic lysis – cell-based, P. falciparum Indochina, OD700, 1 h, primary screen (AID 1154). To be noted: P. falciparum Indochina infected RBC osmotic lysis, higher = more signal, called active from +8 up or from −8 down.
Experiment [13] can be described thus: plasmodial surface anion channel blockers, osmotic lysis – cell-based, P. falciparum Indochina, OD700, 2 h, primary screen (AID 1155).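 Further: lysis reports solute entry through the parasite surface anion channel PSAC.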 To be noted: P. falciparum Indochina infected erythrocytes, higher = more signal, called active from +8 up or from −8 down.
A short description of experiment [14]: changes in parasitized red cell lysis, either direction – P. falciparum Indochina, OD700, 3 h, PSAC antagonist project, primary screen (AID 1156). The settings on record: P. falciparum-infected erythrocytes, osmotic lysis, higher = more signal, called active from +8 up or from −8 down.
The nature of experiment [15]: plasmodial surface anion channel blockers, osmotic lysis – cell-based, P. falciparum Indochina, OD700, 18 h, primary screen (AID 1157). To be noted: P. falciparum Indochina infected erythrocytes, osmotic lysis OD700, 18 h; higher = more signal, called active from +8 up or from −8 down.
Experiment [16] is described as follows: S6 kinase pathway phospho-S6 level changes – cell-based, A549, cytoblot, luminescence, serum-stimulated, primary screen (AID 1158).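 Further: serum-stimulated A549 lung adenocarcinoma cells; signal is phosphorylated S6 detected by cytoblot immunostaining with HRP secondary.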 The settings on record: 5 h, higher = more signal.
Experiment [17] addresses NADPH oxidase 2 (Homo sapiens) (UniProt P04839). Put plainly: compounds shifting NOX2 Amplex Red fluorescence – cell-based, HEK293-NOX2, PMA-stimulated, NOX inhibitor project, primary screen (AID 1159). Further: test concentration not given here. To be noted: 45 min, higher = more signal, called active from +8 up or from −8 down.
The target in experiment [18] is NADPH oxidase 4 (Homo sapiens) (UniProt Q9NPH5). Description: compounds shifting NOX4 Amplex Red fluorescence – cell-based, HEK293-NOX4, tetracycline-induced, NOX inhibitor project, primary screen (AID 1160). The settings on record: HEK293-NOX4, Amplex Red H2O2 fluorescence, 45 min; higher = more signal, called active from +8 up or from −8 down.
NADPH oxidase 4 (Homo sapiens), sequence (Q9NPH5 whole entry, looked up): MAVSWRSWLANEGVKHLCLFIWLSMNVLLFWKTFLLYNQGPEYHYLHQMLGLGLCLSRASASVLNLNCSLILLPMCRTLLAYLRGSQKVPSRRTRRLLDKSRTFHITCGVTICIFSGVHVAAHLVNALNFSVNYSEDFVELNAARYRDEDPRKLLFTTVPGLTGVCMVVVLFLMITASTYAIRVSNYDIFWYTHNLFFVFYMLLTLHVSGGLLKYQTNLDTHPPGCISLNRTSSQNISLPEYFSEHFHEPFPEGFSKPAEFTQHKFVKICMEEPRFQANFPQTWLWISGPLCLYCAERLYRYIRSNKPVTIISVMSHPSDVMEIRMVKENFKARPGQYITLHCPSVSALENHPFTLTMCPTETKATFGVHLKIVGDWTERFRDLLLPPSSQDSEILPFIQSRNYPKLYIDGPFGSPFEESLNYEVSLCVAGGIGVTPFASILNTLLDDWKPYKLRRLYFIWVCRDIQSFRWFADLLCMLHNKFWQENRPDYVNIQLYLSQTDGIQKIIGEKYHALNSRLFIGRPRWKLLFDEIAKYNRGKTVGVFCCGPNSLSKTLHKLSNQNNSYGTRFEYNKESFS
Experiment [19] deals with NADPH oxidase 5 (Homo sapiens) (UniProt Q96PH1). Description: compounds shifting NOX5 Amplex Red fluorescence – cell-based, HEK293-NOX5, NOX inhibitor project, primary screen (AID 1161). The settings on record: HEK293-NOX5, ionomycin, 45 min, higher = more signal.
NADPH oxidase 5 (Homo sapiens), sequence (Q96PH1 whole entry, looked up): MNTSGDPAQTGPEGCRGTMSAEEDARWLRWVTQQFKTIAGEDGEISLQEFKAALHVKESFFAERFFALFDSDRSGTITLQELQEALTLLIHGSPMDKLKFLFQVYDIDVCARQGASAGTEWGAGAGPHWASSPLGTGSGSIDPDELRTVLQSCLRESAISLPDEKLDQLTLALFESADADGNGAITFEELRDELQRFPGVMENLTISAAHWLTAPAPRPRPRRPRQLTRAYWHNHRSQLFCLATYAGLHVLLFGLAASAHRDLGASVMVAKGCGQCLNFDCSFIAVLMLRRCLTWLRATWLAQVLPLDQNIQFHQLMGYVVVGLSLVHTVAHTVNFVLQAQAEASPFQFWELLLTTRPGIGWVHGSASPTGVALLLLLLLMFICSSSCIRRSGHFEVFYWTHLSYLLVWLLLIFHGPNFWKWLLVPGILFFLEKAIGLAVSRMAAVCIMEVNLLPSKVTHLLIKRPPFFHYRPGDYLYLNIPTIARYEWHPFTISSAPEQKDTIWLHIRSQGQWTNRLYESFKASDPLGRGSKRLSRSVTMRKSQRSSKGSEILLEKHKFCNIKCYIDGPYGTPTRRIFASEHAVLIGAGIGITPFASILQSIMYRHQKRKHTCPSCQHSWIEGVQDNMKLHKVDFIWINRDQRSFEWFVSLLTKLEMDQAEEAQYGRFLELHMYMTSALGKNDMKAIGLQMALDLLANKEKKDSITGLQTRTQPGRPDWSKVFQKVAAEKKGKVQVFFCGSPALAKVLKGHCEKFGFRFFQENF
The nature of experiment [20]: compound effects on lung adenocarcinoma cell viability – A549, calcein-AM fluorescence, 48 h, basal, profiling panel (AID 1162). Further: test concentration not given here. The settings on record: higher = more signal.

NADPH oxidase 2 (Homo sapiens), sequence (P04839 whole entry, looked up): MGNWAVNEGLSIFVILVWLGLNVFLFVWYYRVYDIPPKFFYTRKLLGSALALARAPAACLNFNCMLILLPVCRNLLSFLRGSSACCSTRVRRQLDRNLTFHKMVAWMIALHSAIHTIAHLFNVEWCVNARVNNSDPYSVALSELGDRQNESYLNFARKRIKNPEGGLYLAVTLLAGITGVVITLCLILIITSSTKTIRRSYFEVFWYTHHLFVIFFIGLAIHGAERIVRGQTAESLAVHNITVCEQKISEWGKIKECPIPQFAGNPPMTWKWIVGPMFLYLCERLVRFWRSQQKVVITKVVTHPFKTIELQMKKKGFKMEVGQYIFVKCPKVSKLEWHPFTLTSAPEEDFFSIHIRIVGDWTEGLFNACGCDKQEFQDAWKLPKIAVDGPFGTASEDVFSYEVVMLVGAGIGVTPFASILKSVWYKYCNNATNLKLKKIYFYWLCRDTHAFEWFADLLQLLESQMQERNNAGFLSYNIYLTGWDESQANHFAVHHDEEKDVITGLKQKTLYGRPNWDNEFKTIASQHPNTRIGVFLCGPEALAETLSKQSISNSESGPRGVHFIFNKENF

Turning to `COc1ccc([Si](C)(C)[C@@H]2[C@@H](CC(=O)N3CCC[C@H]3CO)O[C@]3(C(=O)N(Cc4ccc(I)cc4)c4ccccc43)[C@H]2C)cc1`, the composite z-score in experiment [1] is 0.229; in [5], 0.983; in experiment [6] it was -0.109; in experiment [7], 0.626; in [8] it was 0.199; in experiment [9], 0.646. In addition, the composite z-score in experiment [11] was 0.0677. Besides, the z-score in [2] is -4.55 (inactive); in experiment [3] it was 0.105 (inactive); in [4], -1.86 (inactive); in [10], 1.97 (inactive); in [12], 5.17 (inactive); in experiment [13] it was 0.0509 (inactive). Also, the z-score is -0.7 (inactive) in [14]; -1.17 (inactive) in [15]; 2.62 in [16]; 2.26 (inactive) in [17]; 0.932 (inactive) in experiment [18]; 4 in experiment [19]. In [20], the z-score is -0.298.
Regarding `COc1ccc(C(=O)Nc2cccc(CN3C(=O)[C@@]4(O[C@@H](CCO)[C@H]([Si](C)(C)c5ccc(OC)cc5)[C@H]4C)c4ccccc43)c2)cc1`, the composite z-score in experiment [1] is 0.143; in experiment [5] it was 0.182; in experiment [6] it was -0.0523; in [7] it was 0.317; in experiment [8], 0.478; in experiment [9] it was 0.626. The molecule further gave a composite z-score in experiment [11] of -0.0082. Further, the z-score is -8.03 (active) in [2]; 4.03 (inactive) in experiment [3]; -2.29 (inactive) in experiment [4]; 0.677 (inactive) in [10]; 9.1 (active) in experiment [12]; 1.27 (inactive) in experiment [13]. The z-score was -0.984 (inactive) in experiment [14]; -0.11 (inactive) in [15]; 0.487 in experiment [16]; -6.67 (inactive) in [17]; -2.83 (inactive) in [18]; -2.96 in experiment [19]. The z-score in experiment [20] is -3.95.
For `[N-]=[N+]=NCc1ccccc1C[C@@]1(C(=O)O)N=C(c2ccc(OCCCO)cc2)O[C@@H]1c1ccccc1`, the composite z-score in [1] is 0.0855; in experiment [5], 0.246; in experiment [6] it was -0.0421; in experiment [7] it was -0.233; in experiment [8] it was 0.0019; in experiment [9], -0.515. Besides, the composite z-score in experiment [11] is -0.0654. The z-score was -0.563 (inactive) in [2]; -0.137 (inactive) in experiment [3]; 0.718 (inactive) in experiment [4]; 0.706 (inactive) in experiment [10]; 15.1 (active) in experiment [12]; 2.07 (inactive) in experiment [13]. For the same molecule, the z-score is 0.912 (inactive) in experiment [14]; 0.199 (inactive) in [15]; 0.218 in experiment [16]; 1.07 (inactive) in experiment [17]; 1.34 (inactive) in [18]; 1.48 in [19]. Besides, the z-score in experiment [20] was 0.349.
For the molecule `O=C1O[C@H](c2ccccc2)[C@H](c2ccccc2)N2[C@H]1[C@@H](C(=O)Nc1nc3ccccc3s1)[C@]1(C(=O)Nc3ccc(C#CCCO)cc31)[C@H]2c1ccccc1OCCO`, the composite z-score worked out at 0.81 in experiment [1]; 1.11 in experiment [5]; 0.279 in experiment [6]; 0.795 in experiment [7]; 0.778 in experiment [8]; 0.384 in experiment [9]. In experiment [11], this molecule came in with a composite z-score of 0.634. Further, the z-score in [2] was -2.88 (inactive); in experiment [3], 0.182 (inactive); in experiment [4] it was -0.428 (inactive); in experiment [10], 2.34 (inactive); in [12], 2.76 (inactive); in experiment [13], 2.95 (inactive). The z-score in experiment [14] is 1.4 (inactive); in [15], 1.69 (inactive); in [16] it was 0.503; in [17], 0.146 (inactive); in experiment [18], 0.228 (inactive); in experiment [19], 2.14. Besides, in experiment [20], the z-score was -0.655.

(Values after PubChem BioAssay.)
